Source: PubChem (several laboratories)
Hits are enriched below; roughly 0.92% of the tested compounds scored in any of these assays.
FadD28 binding: M. tuberculosis FadD28 bisubstrate binding inhibition. FadD28 bisubstrate probe binding, fluorescence polarization. inhibition, % at 12.5 µM. 360,000 compounds, 0.22% hits. AID 588549; in the data active means inhibition above about 8.5%, passing the limit was not always enough; inconclusive means no clear call, values can overlap the other calls
Mtb hypoxia rep: Mtb hypoxia fluorescent reporter inhibition. M. tuberculosis hypoxia-regulated fluorescent reporter, fluorescence. fluorescence inhibition, % (concentration not given with the values). 300,000 compounds, 0.1% hits. AID 1159583; in the data active means fluorescence inhibition mostly above about 23%, no sharp cut-off; inactive means mostly below about 17%
RecA splice inh: inhibitors of M. tuberculosis RecA intein splicing; P9WHJ3; cell-free RecA intein splicing, fluorescence; inhibition, % (concentration not given with the values); 290,000 compounds, 0.75% hits; AID 2221; in the data active means inhibition above about 30%; inconclusive means no clear call, values can overlap the other calls;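 further: 0% = vehicle wells and 100% = reference inhibitor control wells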
Target sequence (P9WHJ3 whole entry, looked up, canonical isoform): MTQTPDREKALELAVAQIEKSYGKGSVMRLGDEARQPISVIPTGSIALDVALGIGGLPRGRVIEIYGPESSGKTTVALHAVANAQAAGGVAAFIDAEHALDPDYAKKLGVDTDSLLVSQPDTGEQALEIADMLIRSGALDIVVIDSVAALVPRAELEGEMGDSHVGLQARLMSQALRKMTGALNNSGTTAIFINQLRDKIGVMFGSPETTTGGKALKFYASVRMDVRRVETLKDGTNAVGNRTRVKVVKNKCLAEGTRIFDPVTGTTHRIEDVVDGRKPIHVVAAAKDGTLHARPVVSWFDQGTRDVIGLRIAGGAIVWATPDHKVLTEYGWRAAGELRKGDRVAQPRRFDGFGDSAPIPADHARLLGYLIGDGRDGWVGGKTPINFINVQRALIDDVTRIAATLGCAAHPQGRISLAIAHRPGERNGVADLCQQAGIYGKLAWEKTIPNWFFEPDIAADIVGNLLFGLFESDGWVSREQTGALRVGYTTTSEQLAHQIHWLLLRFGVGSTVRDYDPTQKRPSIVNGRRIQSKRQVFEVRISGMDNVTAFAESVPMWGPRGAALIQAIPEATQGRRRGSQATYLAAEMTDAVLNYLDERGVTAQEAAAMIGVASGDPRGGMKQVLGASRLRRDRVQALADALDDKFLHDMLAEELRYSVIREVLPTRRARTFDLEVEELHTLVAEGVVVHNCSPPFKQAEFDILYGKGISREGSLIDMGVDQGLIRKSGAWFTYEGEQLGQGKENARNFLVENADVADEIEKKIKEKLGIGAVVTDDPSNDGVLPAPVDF
UGM FP inh: blocks M. tuberculosis UGM enzyme; inhibition, % at 10 µM; AID 504406; 320,000 compounds, 0.06% hits; purified UGM, fluorescence polarization probe displacement; P9WIQ1; in the data active means inhibition above about 10%, passing the limit was not always enough; inconclusive means no clear call, values can overlap the other calls
Rv3671c inh: inhibitors of M. tuberculosis serine protease Rv3671c; 320,000 compounds, 0.048% hits; inhibition, % at 5.96 µM; P9WHR9; AID 2606; in the data active means inhibition above about 38%;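 further: extracellular domain of Rv3671c used as enzyme; 0% = enzyme with DMSO and 100% = no enzyme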
Mtb betalactam: beta-lactam sensitization of Mtb H37Rv; M. tuberculosis H37Rv growth with meropenem, percent inhibition; inhibition, % at 25 µM; 330,000 compounds, 0.27% hits; call rule not given here;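 further: growth measured after seven days incubation then overnight dye step; 0% = bacteria only wells and 100% = bacteria with antibiotic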
* = called active by the depositor; ? = inconclusive; . = no result given; + = active, no number.

SMILES	FadD28 binding	Mtb hypoxia rep	RecA splice inh	UGM FP inh	Rv3671c inh	Mtb betalactam
CC(C)CC(=O)O/N=C1\C(=O)N(Cc2ccc(Cl)cc2)c2ccc([N+](=O)[O-])cc21	.	.	11.2	-0.4	77.5*	-0.7
Cc1nn(-c2ccccc2)c2c1C(c1ccc([N+](=O)[O-])cc1)C(C#N)=C(N)O2 (stereo not drawn)	2.6	5.9	-2.4	0.3	0.3	-0.9
N#Cc1ccc(OCC(=O)N2CCN(S(=O)(=O)c3ccc(Cl)s3)CC2)cc1	-5.7	27.2*	.	-1.5	-0.7	-3.1
Cc1nn(-c2ccccc2)c(C)c1C1C(C#N)=C(N)Oc2n[nH]c(C)c21 (stereo not drawn)	-4.7	5.5	62.5*	-1.2	11.0	1.2
CC(=O)c1cccc(NC(=O)CCCOc2ccc(C)cc2)c1	-2.7	+	2.4	5.0	0.4	58.0
O=Nc1c(O)c2ccccc2c2ccccc12	0.8	10.6	41.5*	-0.8	4.8	100.3
COc1ccc([C@H]2[C@H](C(=O)C(C)(C)C)N3N=Cc4ccccc4C3[C@]23N=C(c2ccccc2)OC3=O)cc1OC (stereo partly drawn)	-1.4	-2.2	.	1.2	-6.8	16.0
Cc1ccc(CSc2ncnc3ccccc23)cc1	-2.8	8.9	0.9	-0.9	6.5	7.8
COc1ccc(OC)c(Nc2nnc(C)c(=O)[nH]2)c1	.	-8.7	0.4	1.3	11.2	-0.4
O=C(CCl)Nc1cc(S(=O)(=O)N2CCCCCC2)ccc1Cl	-0.1	15.9	66.7*	-0.5	0.3	93.3
ClC(Cl)(Cl)c1nc2ccccc2n2nncc12	-2.7	.	54.9*	0.4	-11.4	8.0
CCCCCCCCNC(C)C(O)c1ccc(SC(C)C)cc1 (stereo not drawn)	15.4*	.	4.9	-1.9	-3.2	100.1
O=C(Nc1ccc(Oc2cccc(C(F)(F)F)c2)nc1)c1ccco1	-4.2	-13.9	-1.3	-1.0	-1.1	-3.9
CCC(C)C1C(C#N)=C(N)Oc2n[nH]c(-c3ccccc3)c21 (stereo not drawn)	-5.4	-2.0	4.8	2.6	-8.3	-4.2
CCN(CC)c1nc(N)c2c(N)n(-c3ccccc3C)c(=S)c(C#N)c2c1C#N	8.3*	1.4	5.8	1.8	11.6	-9.4
O=C1N=NC2=C1c1c3ccccc3c(O)n1CC2	-2.5	15.3	56.2*	0.8	-6.8	4.1
CC(=O)Nc1ccccc1NC(=O)CC(C)=NNC(=O)C(=O)N1CCCCC1	.	7.0	.	.	.	.
O=C1c2ccccc2[C@@H]2C[C@H](NC34CC5CC(CC(C5)C3)C4)[C@@H](O)CCN12	-1.6	3.5	.	.	.	.
CCOC(=O)c1cnc2ccc(C)cc2c1Sc1ccc(F)cc1	-3.0	.	66.6*	4.4	10.8	1.8
C/C(=N\Nc1nc(N)cc(Cl)n1)c1cccc([N+](=O)[O-])c1	-0.4	.	-3.5	-0.4	3.2	-7.1
COC(=O)c1c(C)oc2ccc(N(C(=O)c3ccncc3)S(=O)(=O)c3ccccc3)cc12	-3.2	.	29.0	-3.4	-8.0	-9.9
COc1ccc(C2=CC3=C(Br)C(=O)C(C)(OC(=O)C4CCCC4)C(=O)C3=CO2)cc1 (stereo not drawn)	10.7*	.	5.5	-2.5	-1.9	-2.5
Cc1ccc(NC(=O)CN2C(=O)S/C(=C\c3ccc(-c4cccc(C(=O)O)c4C)o3)C2=O)cc1C	11.5*	6.6	.	.	.	.
CCOC(=O)CSc1nnc(CNC(=O)c2ccc(OC)cc2)n1-c1ccc(OC)cc1	1.0	9.6	.	1.8	-2.2	-4.2
Cc1cnc(C(=O)OCC(=O)N(Cc2ccccc2)C(C)C)cn1	-0.5	0.9	0.1	1.6	6.5	4.0
SMILES	FadD28 binding	Mtb hypoxia rep	RecA splice inh	UGM FP inh	Rv3671c inh	Mtb betalactam
CC(C)CNC(=O)NC(=O)COc1c(F)c(F)cc(F)c1F	-0.4	.	-0.1	0.0	2.4	-14.7
CC1(C)CC2(CC(c3ccccc3F)c3cc(Cl)c(O)cc3O2)NC(=S)N1 (stereo not drawn)	-8.4	-4.2	3.4	-0.5	-7.2	-4.0
O=C(Nc1ccc(Nc2ccccc2)cc1)c1cccc(F)c1	-2.2	-3.9	-1.2	-4.6	19.6	5.7
Cc1nn(Cc2c(Cl)cccc2Cl)c(Cl)c1C=NNC(=O)c1cccnc1	.	-0.7	.	.	.	.
CCOC(=O)c1ccc(NC(=S)NNC(=O)C2(C)CC2(Cl)Cl)cc1 (stereo not drawn)	15.1*	7.2	1.5	1.9	-5.5	7.8
Cc1ccccc1OCC(=O)NN=Cc1cn(C)c2ccccc12	.	17.2	.	.	.	.
CC(C(=O)Nc1ccc(C(=O)O)c(O)c1)N1C(=O)/C(=C\c2ccco2)SC1=S (stereo not drawn)	25.3*	-1.4	0.5	-0.3	-4.7	56.9
C[C@@H](NCCc1ccc(O)cc1)[C@@H](O)c1ccc(O)cc1	-0.8	.	-0.1	-2.8	5.2	-0.8
CC1(C)N=C(SCC(=O)Nc2ccc(Cl)cc2)C(c2ccc(Cl)cc2)=N1	-2.5	20.2	44.4*	-0.8	-10.7	-1.8
Cc1c(Cl)cccc1NC(=O)CSc1nnc(C)n1-c1ccccc1	-4.9	4.1	1.5	-0.8	-1.8	-6.9
O=C(NCc1ccc(OC(F)(F)F)cc1)C1CC(c2ccc(C(F)(F)F)cc2)=NO1 (stereo not drawn)	-2.6	3.7	0.1	-0.7	-3.4	5.8
Cc1[nH]nc2c1C(c1cc(Br)cs1)C(C#N)=C(N)O2 (stereo not drawn)	-2.5	10.9	53.1*	-0.9	-8.7	-1.9
CC/C(=C/c1sc2ccc(C)cc2[n+]1CCO)SC	0.6	2.5	34.0*	3.8	2.3	1.2
O=C(NN1C(=O)/C(=C/C=C/c2ccco2)SC1=S)c1ccncc1	30.4*	14.5	0.8	2.9	11.9	96.2
CCOC(=O)C1CCN(CCC(=O)Nc2ccccc2Cl)CC1	2.3	-0.3	-1.6	-1.4	1.6	6.6
CC(C)(C)NC(=O)CSc1ncnc2c1nnn2Cc1ccccc1Cl	-3.9	.	60.6*	0.6	5.3	61.5
O=C(N/N=C/c1c(O)n(Cc2ccccc2)c(=O)[nH]c1=O)c1ccccc1O	4.2	8.0	21.0	0.8	-29.7	2.7
CC(=O)NC1C(=O)N(CCN2CCOCC2)c2ccc(C)cc21 (stereo not drawn)	-2.3	8.6	65.5*	0.6	17.4	-6.7
Cc1ccc(C)c(NC(=O)CN(C)C(=O)c2ccc(S(=O)(=O)N3CCCCCC3)cc2)c1	-0.5	31.3*	.	-1.1	3.2	2.9
O=c1c2ccccc2nc2n1CCS2(=O)=O	-4.1	.	39.2*	3.0	3.9	95.9
O=C(c1cc2ccccc2c(=O)o1)N1CCCC1	.	-5.5	-1.7	-2.3	-13.9	.
CCSc1ccc(C(=O)NCC(=O)O)cc1	-2.4	11.8	.	-0.5	-1.6	7.8
Cc1ccc(NC(=O)CN2C(=O)N/C(=C/c3cccn3-c3ccc(C(=O)O)cc3)C2=O)cc1	17.8*	11.7	.	1.1	2.4	5.1
COC(=O)c1ccc2c(c1O)C(=O)c1ccccc1C2=O	-4.5	10.4	44.4*	-0.3	-3.0	100.1
Cc1ccc(S(=O)(=O)N2CCOCC2)cc1C(=O)N1CCOCC1	1.3	5.1	2.6	-0.8	-3.6	-2.1
O=C(Cn1cnc2c(nnn2Cc2ccccc2F)c1=O)N1CCN(c2ccccc2)CC1	-2.0	3.6	0.8	0.1	-4.2	-1.0
COc1ccc(/C=N/N(Cc2ccccc2)c2ccccc2)cc1O	11.6*	.	0.5	2.1	0.2	24.2
Cc1ccc(N(CCC#N)C(=O)CCl)cc1C	-4.3	38.5*	56.2*	2.7	-1.9	99.4
